Laboratory results as given in PubChem BioAssay (NCATS).
Results filed as inconclusive are left out. Calls of active or inactive are those of the source. Calls come from the whole dose curve; as a rule, active = well fitted inhibition curve with a large enough effect; inconclusive = small, poorly fitted or top-dose-only effect; inactive = flat fitted curve, though single readings scatter.

Tests used:
Experiment in all cases: qHTS profiling for inhibitors of Plasmodium falciparum proliferation (AID 504749); note: nearly all actives have a fitted effect of over 60% in size
Conditions in all cases: P. falciparum in erythrocytes, SYBR Green DNA, 72 h; series mostly up to 28.7 µM
DIV30 = tested on: DIV30
Summary of the method: (§1)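 Fluorescence of SYBR Green-bound parasite DNA, read at 485/535 nm, served as the growth measure. Infected erythrocytes were cultured with compound 72 h; artemisinin (0.29 uM) and DMSO wells defined the normalization range.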

Dd2 = tested on: Dd2
Summary of the method: as §1

ECU = tested on: ECU
Summary of the method: as §1

FAB9 = tested on: FAB9
Summary of the method: as §1

HB3 = tested on: HB3
Summary of the method: as §1

ICS = tested on: ICS
Summary of the method: as §1

N140 = tested on: N140
Summary of the method: as §1

P94_40 = tested on: P94_40
Summary of the method: as §1

PAD = tested on: PAD
Summary of the method: as §1

PC15 = tested on: PC15
Summary of the method: as §1

PC26 = tested on: PC26
Summary of the method: as §1

PC49 = tested on: PC49
Summary of the method: as §1

SC27B = tested on: SC27B
Summary of the method: as §1

TAB113 = tested on: TAB113
Summary of the method: as §1

TAB165 = tested on: TAB165
Summary of the method: as §1

W2 = tested on: W2
Summary of the method: as §1

GB4 = tested on: GB4
Summary of the method: as §1

JCK = tested on: JCK
Summary of the method: as §1

P93_24 = tested on: P93_24
Summary of the method: as §1

TAB109 = tested on: TAB109
Summary of the method: as §1

Measured: Potency
Potency is the fitted concentration of half-maximal effect.

COc1c(N2C[C@@H]3CCCN[C@H]3C2)c(F)cc2c(=O)c(C(=O)O)cn(C3CC3)c12
not listed: GB4 | JCK | P93_24 | TAB109
inactive: all other assays above

CC[C@H]1CN2CCc3cc(OC)c(OC)cc3[C@H]2C[C@@H]1C[C@@H]1NCCc2cc(OC)c(OC)cc21
active: DIV30 0.478 µM | Dd2 178 nM | ECU 0.316 µM | FAB9 141 nM | GB4 269 nM | HB3 0.316 µM | ICS 0.178 µM | JCK 0.141 µM | N140 0.316 µM | P93_24 282 nM | P94_40 0.251 µM | PAD 355 nM | PC15 0.282 µM | PC26 0.601 µM | PC49 141 nM | SC27B 0.398 µM | TAB109 0.251 µM | TAB113 0.316 µM | TAB165 0.316 µM | W2 151 nM

Nc1ccn([C@@H]2O[C@H](CO)[C@H](O)C2(F)F)c(=O)n1
active: DIV30 2.69 µM | Dd2 1780 nM | ECU 5.01 µM | FAB9 1410 nM | GB4 953 nM | HB3 3.98 µM | ICS 3.98 µM | N140 1.12 µM | P93_24 316 nM | P94_40 0.316 µM | PAD 708 nM | PC26 4.78 µM | PC49 708 nM | SC27B 3.98 µM | TAB109 5.01 µM | TAB113 3.98 µM | TAB165 3.98 µM | W2 190 nM

CCC1=C[C@@H]2CN(C1)Cc1c([nH]c3ccccc13)[C@@](C(=O)OC)(c1cc3c(cc1OC)N(C)[C@@H]1[C@@](O)(C(=O)OC)[C@H](OC(C)=O)[C@]4(CC)C=CCN5CC[C@]31[C@@H]54)C2
active: DIV30 4.26 µM | Dd2 891 nM | ECU 3.98 µM | GB4 2130 nM | HB3 7.94 µM | ICS 3.16 µM | JCK 14.1 µM | N140 1.41 µM | P93_24 2240 nM | P94_40 1.58 µM | PAD 2240 nM | PC15 7.08 µM | PC26 3.38 µM | SC27B 2.24 µM | TAB109 2.24 µM | TAB113 1.58 µM | TAB165 2.51 µM | W2 190 nM

CC=CC1=C(C(=O)O)N2C(=O)[C@H](NC(=O)[C@H](N)c3ccc(O)cc3)[C@@H]2SC1
inactive: all assays above

C[C@H]1C[C@@H]2[C@@H]([C@@H](O)C[C@@]3(C)[C@H]2CC[C@]3(O)C(=O)CO)[C@@]2(C)C=CC(=O)C=C12
not listed: PC26 | W2
inactive: all other assays above

COC(=O)C1=C(C)NC(C)=C(C(=O)OCCN2CCN(C(c3ccccc3)c3ccccc3)CC2)C1c1cccc([N+](=O)[O-])c1 (centres undefined)
active: DIV30 1.69 µM | Dd2 1580 nM | ECU 2.51 µM | FAB9 7080 nM | GB4 2690 nM | HB3 3.16 µM | ICS 1 µM | JCK 12.6 µM | N140 1.58 µM | P93_24 2820 nM | P94_40 2 µM | PAD 3160 nM | PC15 10 µM | PC26 1.9 µM | PC49 5010 nM | SC27B 2.24 µM | TAB109 3.55 µM | TAB113 2 µM | TAB165 2.24 µM | W2 1350 nM

O=C(O)CO.[NH2-].[NH2-].[Pt+2]
not listed: ICS
inactive: all other assays above

COC(=O)C[C@](O)(CCCC(C)(C)O)C(=O)O[C@@H]1C(OC)=C[C@]23CCCN2CCc2cc4c(cc2[C@H]13)OCO4
active: DIV30 0.0338 µM | Dd2 12.6 nM | ECU 0.0178 µM | FAB9 56.2 nM | GB4 30.1 nM | HB3 0.0282 µM | ICS 0.0158 µM | JCK 0.0063 µM | N140 0.02 µM | P93_24 28.2 nM | P94_40 0.0158 µM | PAD 15.8 nM | PC15 0.0316 µM | PC26 0.019 µM | PC49 0.6 nM | SC27B 0.0282 µM | TAB109 0.0251 µM | TAB113 0.0158 µM | TAB165 0.1 µM | W2 30.1 nM

COc1cc(C(=O)NS(=O)(=O)c2ccccc2C)ccc1Cc1cn(C)c2ccc(NC(=O)OC3CCCC3)cc12
active: P94_40 12.6 µM | W2 7570 nM
not listed: DIV30 | Dd2 | ICS | PC26 | SC27B | TAB113 | GB4
inactive: all other assays above

CC(C)(C)NC(=O)[C@H]1CN(Cc2cccnc2)CCN1C[C@@H](O)C[C@@H](Cc1ccccc1)C(=O)N[C@H]1c2ccccc2C[C@H]1O
inactive: JCK | PC49
active: DIV30 9.53 µM | ECU 11.2 µM | GB4 5360 nM | P93_24 14100 nM | P94_40 11.2 µM | PC26 8.49 µM | TAB113 11.2 µM | W2 6010 nM

CN1c2cc(O)c(N=NC(N)=O)cc2CC1S(=O)(=O)O (centres undefined)
inactive: all assays above

CC1(C)O[C@@H]2C[C@@H]3[C@H]4C[C@@H](F)C5=CC(=O)C=C[C@]5(C)[C@@]4(F)[C@@H](O)C[C@]3(C)[C@]2(C(=O)CO)O1
active: DIV30 10.7 µM
not listed: ICS | PC26 | GB4
inactive: all other assays above

Nc1ccn([C@@H]2CS[C@H](CO)O2)c(=O)n1
inactive: all assays above

Nc1ccc(S(=O)(=O)Nc2ncccn2)cc1
inactive: all assays above

O=c1[nH]c(=O)n(C2CCCO2)cc1F (centres undefined)
inactive: all assays above
